Here are results for seven molecules from PubChem BioAssay (Tox21).

A number with no mark means an inactive call. Records with an inconclusive call do not appear. Calls of active or inactive are those of the source. Unless noted, calls follow the shape of the dose curve; as a rule, active = well fitted curve in the direction sought with a large enough effect in the repeat runs; inconclusive = weak or mixed curves; inactive = no such curve, though single readings can be large; an effect the other way counts as inactive or inconclusive.

Test [1] has as its target Thyrotropin-releasing hormone receptor (Homo sapiens) (UniProt P34981). The test is described as follows: qHTS assay to identify small molecule agonists of the thyrotropin-releasing hormone receptor (TRHR) signaling pathway (AID 1346891; calls by dose curve;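 also: HEK293 cells expressing TRHR with calcium dye readout; series mostly up to about 58 µM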). Put shortly: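 Cells: TRHR-Hek293, seeded and incubated 18 h. Dye loading: 2 h at 37 °C. Compound added from DMSO stock by pin tool. Read-out: kinetic calcium fluorescence over 3 min.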
For orientation: qHTS replaces the single test concentration by a dilution series.

Test [2] in a line: Human pregnane X receptor (PXR) small molecule agonists, qHTS cell viability counter screen (AID 1346977). Also: nearly all actives have a fitted effect of over 50% in size. The method in brief:
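Cytotoxicity counter screen run in the same wells as the PXR luciferase assay, using PXR-Luc HepG2 cells in charcoal-stripped serum medium. Viability: CellTiter-Fluor fluorescence after 24hr compound treatment.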

Test [3] can be described thus: Caspase-3/7 induction in HepG2 cells by small molecules, qHTS assay (AID 1346978). Also: nearly all actives have a fitted effect of over 15% in size. Put shortly:
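Wild-type HepG2 cells (2,000/well) were settled 5 h at 37 C, 5% CO2, then exposed to compounds in DMSO for 17 h. Caspase-3/7 activity was read by luminescence 30 min after adding Caspase-Glo 3/7 reagent at room temperature.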

Test [4] in a line: Caspase-3/7 induction in CHO-K1 cells by small molecules, qHTS cell viability counter screen (AID 1346979). Also: nearly all actives have a fitted effect of over 35% in size. The method in brief:
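Cytotoxicity counter screen run in parallel with the caspase-3/7 assay: CHO-K1 cells, 16hr compound treatment at 37C, then CellTiter-Fluor for 1hr before fluorescence reading.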

Test [5] in a line: Caspase-3/7 induction in CHO-K1 cells by small molecules, qHTS assay (AID 1346980). Also: nearly all actives have a fitted effect of over 15% in size. Put shortly: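 Wild-type cells were seeded at 1,500 per well and settled 5 hr at 37 C, 5% CO2, then exposed to DMSO-dissolved compounds for 17 hr. Caspase-Glo 3/7 reagent was added, and luminescence was read after 30min at room temperature.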
The nature of test [6]: Caspase-3/7 induction in HepG2 cells by small molecules, qHTS cell viability counter screen (AID 1346981). Also: series mostly up to about 92 µM; nearly all actives have a fitted effect of over 30% in size. The method in brief: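 After a 5-hr attachment period at 37 C and 5% CO2, wild-type HepG2 cells received compounds in DMSO. Sixteen hours later CellTiter-Fluor was dispensed and the fluorescent signal quantified after a further hour.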
Test [7] concerns the target Nuclear receptor subfamily 1 group I member 2 (Homo sapiens) (UniProt O75469). The test is described as follows: Human pregnane X receptor (PXR) small molecule agonists, qHTS assay (AID 1346982). Also: nearly all actives have a fitted effect of over 35% in size. The method in brief:
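Tox21 qHTS; PXR-Luc HepG2; compounds pinned from DMSO; 24 hr, 37 C; ONE-Glo luciferase detection, 30 min room temperature.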

Test [8] has as its target Acetylcholinesterase (Homo sapiens) (UniProt P22303). The test is described as follows: Acetylcholinesterase (AChE) small molecule antagonists: colormetric cell-based qHTS assay (AID 1347395; calls by dose curve; also: nearly all actives have a fitted effect of over 30% in size). Put shortly:
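Cells (SH-SY5Y, 2,000 per well) are seeded and left overnight at 37 C. Compound is added for 30 min, then DTNB and acetylthiocholine for a further 90 min at 37 C before absorbance-based thiocholine detection.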

Test [9] shares this target. The test is described as follows: Acetylcholinesterase (AChE) small molecule antagonists: enzyme-based qHTS assay (AID 1347397; calls by dose curve; also: nearly all actives have a fitted effect of over 55% in size). The note with it: Potency: AChE enzyme activity inhibition; outcome: AChE enzyme activity inhibition. The method in brief:
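Tox21 library chemicals are tested in qHTS format against recombinant human AChE. The enzyme, dispensed at 50 mU/mL, sits with compound for 30 min at room temperature. A DTNB–acetylthiocholine cocktail follows, and colour is read after 10 min.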

Test [10] has the same target. The test is described as follows: Acetylcholinesterase (AChE) small molecule antagonists: fluorescence cell-based qHTS assay (AID 1347398; calls by dose curve; also: nearly all actives have a fitted effect of over 50% in size). The note with it: Potency: AChE activity; outcome: AChE activity. Put shortly: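 Cellular AChE inhibition: SH-SY5Y cells treated with test chemical for 30 min at 37 C, then acetylthiocholine hydrolysis followed over 40 min at room temperature via thiocholine-reactive Thiolite Green fluorescence (490/520 nm).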

Test [11] shares this target. The test is described as follows: Acetylcholinesterase (AChE) small molecule antagonists: enzyme-based qHTS assay with human liver microsomes (AID 1347399; calls by dose curve; also: nearly all actives have a fitted effect of over 60% in size). The note with it: Potency: qHTS inhibition; outcome: qHTS inhibition. Put shortly:
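Recombinant human AChE (50 mU/mL in the enzyme mix) and human liver microsomes (0.25 mg/mL final) were preincubated with compound and NADPH (0.25 mg/mL final) for 30 min at 37 C. Acetylthiocholine/DTNB was then added; thiocholine was read colorimetrically after 10 min at room temperature.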

The target of test [12] is Cytochrome P450 2D6 (Homo sapiens) (UniProt P10635). The test is described as follows: Cytochrome P450 Family 2 Subfamily D Member 6 (CYP2D6) small molecule antagonists: luciferase reporter qHTS assay (AID 1671196). Also: nearly all actives have a fitted effect of over 50% in size. Also: potency is read from the fitted curve at half-maximal effect. As to activity change, negative = inhibition: series mostly up to about 120 µM. The method in brief: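 Room-temperature luminescent CYP2D6 activity assay: compound preincubated 10 min with enzyme–substrate mix, NADPH-initiated reaction 1 h, detection reagent 20 min before reading.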
For orientation: In a reporter assay the amount or activity of a reporter protein is the signal.

Test [13] addresses Cytochrome P450 2C19 (Homo sapiens) (UniProt P33261). The test is described as follows: Cytochrome P450 Family 2 Subfamily C Member 19 (CYP2C19) small molecule antagonists: luciferase reporter qHTS assay (AID 1671197). Also: nearly all actives have a fitted effect of over 65% in size. Also: potency is read from the fitted curve at half-maximal effect. As to activity change, negative = inhibition: series mostly up to about 120 µM. The method in brief: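 CYP2C19 P450-Glo, 1536-well qHTS. Cpd + enzyme/proluciferin substrate 10 min RT; + NADPH regen, 37C 1 h; stop with luciferin detection reagent, 20 min RT, luminescence (RLU). Pos ctrl ketoconazole.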

Test [14] has as its target Cytochrome P450 2C9 (Homo sapiens) (UniProt P11712). The test is described as follows: Cytochrome P450 Family 2 Subfamily C Member 9 (CYP2C9) small molecule antagonists: luciferase reporter qHTS assay (AID 1671198). Also: nearly all actives have a fitted effect of over 50% in size. Also: potency is read from the fitted curve at half-maximal effect. As to activity change, negative = inhibition: series mostly up to about 120 µM. The method in brief:
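CYP2C9 activity was measured with a P450-Glo proluciferin substrate. Enzyme–substrate mix was held with compound for 10 min at room temperature, then NADPH regeneration solution was added for 1 h at 37C. Luciferin product was read as luminescence.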

Test [15] deals with Voltage-gated inwardly rectifying potassium channel KCNH2 (Homo sapiens) (UniProt Q12809). The test is described as follows: Human Ether-a-go-go-Related Gene (hERG) channel small molecule antagonists: fluorescence cell-based qHTS assay (AID 1671200). Put shortly: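 Fluorescence at 540 nm emission (480 nm excitation) was recorded kinetically for 2 min at 1-second intervals once the thallium-containing stimulus reached cells previously loaded with FluxOR II dye.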

Test [16] addresses Cytochrome P450 3A4 (Homo sapiens) (UniProt P08684). The test is described as follows: Cytochrome P450 Family 3 Subfamily A Member 4 (CYP3A4) small molecule antagonists: luciferase reporter qHTS assay (AID 1671201). The method in brief: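 qHTS, 1536-well. CYP3A4 + proluciferin substrate, cpd 10 min RT → NADPH regen 1 h RT → detection reagent 20 min → luminescence (RLU). Ketoconazole positive control.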

Test [17] has as its target Nuclear receptor subfamily 1 group I member 2 (Rattus norvegicus) (UniProt Q9R1A7). The test is described as follows: Rat pregnane X receptor (rPXR) activation by small molecules, qHTS assay (AID 1346983). Also: nearly all actives have a fitted effect of over 20% in size. The note with it: rPXR luciferase reporter cells, One-Glo luminescence, 24 h; hits give high values. The method in brief:
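Cell-based rPXR luciferase reporter assay, 2,000 cells per well, rested 5hr at 37 C before compound addition in DMSO, then 24 hr at 37 C. One-Glo reagent was added and luminescence read after 30 min at room temperature.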

In test [18] the target is Nuclear receptor subfamily 1 group I member 2 (Homo sapiens) (UniProt O75469). The test is described as follows: Human pregnane X receptor (PXR) activation by small molecules, qHTS assay (AID 1346985). Also: nearly all actives have a fitted effect of over 40% in size. The method in brief:
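DPX-2 cells (HepG2 co-transfected with a PXR response element and a CYP3A4-promoter luciferase construct) were seeded at 2,000 per well, rested 5 hr at 37C, then exposed to DMSO-dissolved compounds for 24 hr. Activation was read as luciferase luminescence.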

Test [19] deals with Cytochrome P450 1A2 (Homo sapiens) (UniProt P05177). The test is described as follows: Cytochrome P450 Family 1 Subfamily A Member 2 (CYP1A2) small molecule antagonists: luciferase reporter qHTS assay (AID 1671199). Put shortly: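 Room-temperature CYP1A2 reaction with proluciferin substrate: compounds added from DMSO, 10 min preincubation, NADPH regeneration for 1 h. Luciferin detection reagent then added; luminescence recorded as RLU.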
% is scaled to controls: 0 for no effect and ±100 for the full control effect.

Nuclear receptor subfamily 1 group I member 2 (Rattus norvegicus), sequence (Q9R1A7 whole entry, looked up): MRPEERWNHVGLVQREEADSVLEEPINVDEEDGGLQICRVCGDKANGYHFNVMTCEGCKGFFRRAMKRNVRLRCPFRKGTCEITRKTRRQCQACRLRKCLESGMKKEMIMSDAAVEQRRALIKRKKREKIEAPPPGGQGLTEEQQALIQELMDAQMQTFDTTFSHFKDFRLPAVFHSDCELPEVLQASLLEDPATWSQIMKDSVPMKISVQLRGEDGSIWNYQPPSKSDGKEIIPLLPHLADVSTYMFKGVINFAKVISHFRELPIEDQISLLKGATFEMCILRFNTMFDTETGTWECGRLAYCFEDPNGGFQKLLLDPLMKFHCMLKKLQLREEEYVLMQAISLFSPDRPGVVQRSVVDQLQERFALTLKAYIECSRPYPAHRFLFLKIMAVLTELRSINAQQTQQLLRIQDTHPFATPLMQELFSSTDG
Nuclear receptor subfamily 1 group I member 2 (Homo sapiens), sequence (O75469 whole entry, looked up): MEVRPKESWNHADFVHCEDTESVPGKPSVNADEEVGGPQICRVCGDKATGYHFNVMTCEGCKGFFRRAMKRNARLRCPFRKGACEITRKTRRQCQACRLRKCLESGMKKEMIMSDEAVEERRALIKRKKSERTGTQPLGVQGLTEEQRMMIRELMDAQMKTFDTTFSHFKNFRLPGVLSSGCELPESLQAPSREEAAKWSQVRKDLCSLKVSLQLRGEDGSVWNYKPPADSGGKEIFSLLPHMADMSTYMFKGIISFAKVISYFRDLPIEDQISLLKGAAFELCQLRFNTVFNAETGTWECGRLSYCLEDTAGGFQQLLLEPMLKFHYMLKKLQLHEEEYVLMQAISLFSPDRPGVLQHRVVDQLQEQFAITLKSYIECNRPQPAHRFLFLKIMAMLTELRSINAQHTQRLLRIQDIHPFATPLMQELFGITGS
Cytochrome P450 2D6 (Homo sapiens), sequence (P10635 whole entry, looked up): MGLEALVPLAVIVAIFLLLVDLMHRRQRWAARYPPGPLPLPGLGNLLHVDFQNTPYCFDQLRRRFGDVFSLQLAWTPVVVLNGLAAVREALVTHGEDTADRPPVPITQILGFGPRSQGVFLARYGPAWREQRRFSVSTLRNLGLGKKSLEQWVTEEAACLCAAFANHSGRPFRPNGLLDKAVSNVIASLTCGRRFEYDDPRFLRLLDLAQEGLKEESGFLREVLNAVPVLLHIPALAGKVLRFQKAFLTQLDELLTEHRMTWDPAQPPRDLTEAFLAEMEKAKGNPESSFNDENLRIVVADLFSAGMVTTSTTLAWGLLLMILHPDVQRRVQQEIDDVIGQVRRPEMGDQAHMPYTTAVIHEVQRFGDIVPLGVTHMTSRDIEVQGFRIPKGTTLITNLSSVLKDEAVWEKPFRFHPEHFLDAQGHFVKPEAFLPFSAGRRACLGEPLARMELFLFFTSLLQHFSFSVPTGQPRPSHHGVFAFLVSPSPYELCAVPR
Cytochrome P450 2C9 (Homo sapiens), sequence (P11712 whole entry, looked up): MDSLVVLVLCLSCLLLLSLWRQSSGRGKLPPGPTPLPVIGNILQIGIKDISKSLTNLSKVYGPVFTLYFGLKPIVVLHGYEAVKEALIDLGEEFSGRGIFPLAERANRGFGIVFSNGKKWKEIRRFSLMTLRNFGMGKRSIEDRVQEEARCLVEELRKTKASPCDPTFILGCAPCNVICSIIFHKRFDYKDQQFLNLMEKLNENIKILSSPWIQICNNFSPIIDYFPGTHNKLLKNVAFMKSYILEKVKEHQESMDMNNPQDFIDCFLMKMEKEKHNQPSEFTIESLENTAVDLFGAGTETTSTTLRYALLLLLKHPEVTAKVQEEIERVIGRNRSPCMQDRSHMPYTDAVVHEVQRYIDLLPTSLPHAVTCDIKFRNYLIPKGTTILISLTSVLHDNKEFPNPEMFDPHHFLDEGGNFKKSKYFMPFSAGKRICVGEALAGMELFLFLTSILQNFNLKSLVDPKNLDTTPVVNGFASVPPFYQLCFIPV
Cytochrome P450 3A4 (Homo sapiens), sequence (P08684 whole entry, looked up): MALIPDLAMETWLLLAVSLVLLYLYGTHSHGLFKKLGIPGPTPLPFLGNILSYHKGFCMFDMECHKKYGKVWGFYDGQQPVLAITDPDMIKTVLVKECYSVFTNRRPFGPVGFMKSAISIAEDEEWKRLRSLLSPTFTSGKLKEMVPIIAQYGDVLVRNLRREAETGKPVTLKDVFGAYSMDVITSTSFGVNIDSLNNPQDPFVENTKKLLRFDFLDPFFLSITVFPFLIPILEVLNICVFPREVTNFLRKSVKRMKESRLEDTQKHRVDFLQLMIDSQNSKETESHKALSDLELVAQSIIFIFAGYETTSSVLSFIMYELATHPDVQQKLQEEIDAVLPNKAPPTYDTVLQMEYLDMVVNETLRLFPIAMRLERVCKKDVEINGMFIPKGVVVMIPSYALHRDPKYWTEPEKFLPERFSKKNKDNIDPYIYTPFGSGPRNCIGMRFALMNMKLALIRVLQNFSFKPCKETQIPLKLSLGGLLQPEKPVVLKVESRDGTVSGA
Cytochrome P450 1A2 (Homo sapiens), sequence (P05177 whole entry, looked up): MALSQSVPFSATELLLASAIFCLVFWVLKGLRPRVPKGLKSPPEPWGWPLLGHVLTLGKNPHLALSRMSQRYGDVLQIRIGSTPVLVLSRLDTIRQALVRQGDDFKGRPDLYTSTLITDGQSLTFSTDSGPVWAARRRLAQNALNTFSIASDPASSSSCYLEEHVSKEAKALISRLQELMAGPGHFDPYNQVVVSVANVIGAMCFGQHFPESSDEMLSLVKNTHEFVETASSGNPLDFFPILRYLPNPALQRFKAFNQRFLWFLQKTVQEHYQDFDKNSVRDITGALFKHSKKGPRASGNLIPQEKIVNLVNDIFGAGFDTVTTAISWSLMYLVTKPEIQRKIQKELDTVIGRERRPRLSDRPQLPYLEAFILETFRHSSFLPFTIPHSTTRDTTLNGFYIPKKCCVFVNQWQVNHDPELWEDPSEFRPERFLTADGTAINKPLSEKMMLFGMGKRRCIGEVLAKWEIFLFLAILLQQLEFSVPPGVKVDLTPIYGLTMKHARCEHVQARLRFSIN
Thyrotropin-releasing hormone receptor (Homo sapiens), sequence (P34981 whole entry, looked up): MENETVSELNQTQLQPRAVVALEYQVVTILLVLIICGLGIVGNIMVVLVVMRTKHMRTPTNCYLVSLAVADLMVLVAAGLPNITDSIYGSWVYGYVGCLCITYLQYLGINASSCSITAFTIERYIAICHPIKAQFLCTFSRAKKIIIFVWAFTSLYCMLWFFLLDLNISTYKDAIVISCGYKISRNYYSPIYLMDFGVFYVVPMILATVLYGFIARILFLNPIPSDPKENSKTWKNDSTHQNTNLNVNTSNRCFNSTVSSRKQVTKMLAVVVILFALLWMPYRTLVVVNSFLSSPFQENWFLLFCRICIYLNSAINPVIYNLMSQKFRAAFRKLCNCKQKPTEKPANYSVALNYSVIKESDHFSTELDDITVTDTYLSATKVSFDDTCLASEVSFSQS
Acetylcholinesterase (Homo sapiens), sequence (P22303 whole entry, looked up): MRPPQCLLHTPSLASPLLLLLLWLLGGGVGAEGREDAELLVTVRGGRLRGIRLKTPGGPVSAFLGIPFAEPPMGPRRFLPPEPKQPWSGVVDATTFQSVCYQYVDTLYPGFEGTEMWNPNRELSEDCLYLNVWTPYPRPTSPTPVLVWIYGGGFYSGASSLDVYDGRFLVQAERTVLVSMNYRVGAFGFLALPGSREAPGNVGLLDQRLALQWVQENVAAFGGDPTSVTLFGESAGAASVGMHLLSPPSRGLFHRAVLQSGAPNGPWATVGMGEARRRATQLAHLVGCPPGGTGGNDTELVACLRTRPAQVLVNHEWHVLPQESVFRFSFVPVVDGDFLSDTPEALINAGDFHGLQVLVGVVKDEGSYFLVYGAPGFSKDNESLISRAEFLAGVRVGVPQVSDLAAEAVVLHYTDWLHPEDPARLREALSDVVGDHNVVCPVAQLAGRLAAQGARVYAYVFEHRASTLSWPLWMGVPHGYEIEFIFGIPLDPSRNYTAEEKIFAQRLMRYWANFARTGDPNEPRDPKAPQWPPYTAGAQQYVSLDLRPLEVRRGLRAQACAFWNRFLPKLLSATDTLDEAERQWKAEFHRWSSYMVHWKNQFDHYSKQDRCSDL
Cytochrome P450 2C19 (Homo sapiens), sequence (P33261 whole entry, looked up): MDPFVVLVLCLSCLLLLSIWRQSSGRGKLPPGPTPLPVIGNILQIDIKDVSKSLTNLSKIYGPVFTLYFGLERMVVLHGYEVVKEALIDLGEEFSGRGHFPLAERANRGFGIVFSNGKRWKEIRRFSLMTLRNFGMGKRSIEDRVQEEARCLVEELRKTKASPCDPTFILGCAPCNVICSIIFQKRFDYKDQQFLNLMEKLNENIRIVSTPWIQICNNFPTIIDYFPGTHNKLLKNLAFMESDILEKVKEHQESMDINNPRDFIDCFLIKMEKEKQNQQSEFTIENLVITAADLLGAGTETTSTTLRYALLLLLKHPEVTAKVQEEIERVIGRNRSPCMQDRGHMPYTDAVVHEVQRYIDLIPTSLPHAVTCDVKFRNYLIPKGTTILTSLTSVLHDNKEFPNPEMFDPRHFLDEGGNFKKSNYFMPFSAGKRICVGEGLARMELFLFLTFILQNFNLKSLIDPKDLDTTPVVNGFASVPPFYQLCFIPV

With `CN(C)C1CCCCC1`, the result in test [1], in test [3] and in [5] was inactive. Moreover, the Potency result in test [2], in [4], in test [6], in test [7], in test [8] and in test [9] was “inactive” each time. In addition, the Potency entry in [10], in test [11], in [12], in [13], in test [14] and in test [15] was “inactive” in each case. The Potency entry in test [16] was “inactive”.

In the case of `N[C@@H]1C[C@H]1c1ccccc1`, the call in test [1], in test [3], in [5], in test [8], in [9] and in test [10] was inactive. The outcome in test [11] was inactive. Also, the Potency entry in test [2], in [4], in [6], in test [7], in [18] and in [15] was “inactive” throughout. Also, the max activation in test [17] is -1.36%. Besides, the Potency is 27.5 µM (active) in [12] and 19.5 µM (active) in test [14].

For the molecule `O=[N+]([O-])CCO`, the outcome in [1], in test [3] and in test [5] was inactive. For the same molecule, the Potency entry in test [2], in [4], in [6], in [7], in [8] and in test [9] was “inactive” throughout. The Potency result in test [10], in test [11], in test [12], in [13], in test [14] and in [19] was “inactive” each time. Besides, the Potency entry in [15] and in test [16] was “inactive” throughout.

Turning to `O=C(O)CBr`, the call in test [1], in [3] and in test [5] was inactive. The Potency entry in test [2], in [4], in [6], in test [7], in test [8] and in test [9] was “inactive” each time. Moreover, the Potency result in test [10], in [11], in test [12], in test [13], in [14] and in [19] was “inactive” in each case. The Potency result in test [15] and in test [16] was “inactive” each time.

Turning to `CCCCCCC(=O)CCCCCC/C=C/C[C@@H](O)[C@H](O)[C@@](N)(CO)C(=O)O`, the values for the activation in test [1] and in test [7] were 0.008% [at 11.8 µM] and -4.6% [at 19 µM], respectively. Moreover, the figures for the activity change, negative = cytotoxicity in test [2], in test [4] and in test [6] were 6.98% [at 19 µM], 4.97% [at 19 µM] and 5.08% [at 19 µM], respectively. Also, the caspase activation in test [3] was 0.643% [at 19 µM]. The caspase-3/7 activation in [5] was 2.67% [at 19 µM]. In addition, the max activation in [17] was -5.78%. The Potency entry in test [18] was “inactive”. Moreover, the activity, negative = inhibition in test [8] is 0.986% [at 23.6 µM]. Besides, the activity change, negative = inhibition is 0.415% [at 23.6 µM] in test [9]; -0.579% [at 23.8 µM] in test [10]; -0.222% [at 23.6 µM] in test [12]; 14.2% [at 23.6 µM] in test [13]; 9.38% [at 23.6 µM] in test [14]; -0.0703% [at 23.6 µM] in test [19]. Also, the activity change, negative = inhibition is 0.803% [at 15.8 µM] in test [15] and 24.6% [at 23.6 µM] in [16].

Turning to `CCC(C(N)=O)N1CCCC1=O` (configuration not stated), the result in test [1], in test [3] and in test [5] was inactive. Moreover, the Potency entry in test [2], in test [4], in test [6], in test [7], in test [18] and in test [8] was “inactive” in each case. Further, the Potency result in [10], in test [11], in test [13], in [14], in test [19] and in test [15] was “inactive” each time. Also, the Potency entry in [16] was “inactive”. The max activation in test [17] is 4.65%.

`C1CN2CCC1CC2`: the result in test [1], in test [3] and in test [5] was inactive. The Potency result in [2], in test [4], in test [6], in test [7], in test [8] and in test [9] was “inactive” in each case. Moreover, the Potency result in [10], in [11], in test [14], in test [19], in test [15] and in test [16] was “inactive” in each case. In addition, the Potency in test [13] was 43.6 µM (active).
